# Assay outcomes: PubChem, Broad Institute
# The list is a sample of the results.
# aSyn 5UTR act – Activators via SNCA 5'UTR binding, MLPCN; alpha-synuclein 5'UTR reporter, activators screen; activity score, % (tested at 7.5 µM), hits read low; 300,000 compounds, 7.1% hits; in the data active = activity score below about -60%
# Starred values were filed as active, the others as inactive.
SMILES,aSyn 5UTR act
CN1C(=O)/C(=C/c2ccc(N3CCCCCC3)o2)C(=O)NC1=S,-186*
Nc1ccc2c(c1)Cc1ccccc1-2,-175*
CCN(CC)c1ccc(C=C2C(=O)N(C)C(=S)N(C)C2=O)o1,-86*
Clc1ccc2sc(C3CCNCC3)nc2c1,-159*
O=c1c2ccccc2[nH]c(=S)n1-c1ccc2c(c1)OCCO2,-105*
Cc1ccc2nc3c(cc2c1)CC1(C(=O)N(C)C(=O)N(C)C1=O)C1CCCCN31 (stereo not given),-106*
COc1ccc(C2NCc3ccc4c(c3-n3cccc32)OCO4)cc1O (stereo not given),61
Cc1cc(C(=O)CS(=O)(=O)c2ccc(F)cc2)cc(C)c1OC(=O)N(C)C,-135*
C[C@H]1O[C@@H](OC2CC[C@]3(C=O)[C@H]4CC[C@]5(C)[C@@H](C6=CC(=O)OC6)CC[C@]5(O)[C@@H]4CC[C@]3(O)C2)CC2OC(C)(C)OC21 (stereo not given in full),96
CC(=O)OC1CC[C@]2(C#N)[C@H]3CC[C@]4(C)[C@H](C5C=CC(=O)O5)CCC4(O)C3CCC2(O)C1 (stereo not given in full),85
CCN(CC)C(=O)c1ccc(NC(=O)c2cccc(F)c2)cc1,-80*
CN1C(=O)C(=Cc2ccc(OCC(=O)Nc3ccccc3)cc2)C(=O)N(C)C1=O,-78*
COc1ccc(-c2nc3ccccc3c(=O)o2)cc1,-65*
CCOc1ccc(-c2c(C)n(-c3ccc(OCC)cc3)c3[n+]2CCCCC3)cc1,62
CCC(C)/C=C(C)/C=C/C1=CC2=C(Cl)C(=O)C(C)(OC(C)=O)C(=O)C2=CO1 (stereo not given),-96*
COc1ccc(-c2cc(=NCC(=O)O)c3ccccc3o2)cc1,-128*
CCCCCCCSc1cc(OC)c(CCNC)cc1OC,121
COc1cc(C=C2C(=O)NC(=O)NC2=O)ccc1OS(=O)(=O)c1ccccc1[N+](=O)[O-],-96*
Cc1cccc(N2C(=O)NC(=O)/C(=C\C=C\c3ccco3)C2=O)c1,-131*
C=C1[C@@H](C)[C@H]2[C@H](Cc3ccccc3)NC(=O)[C@]23OC(=O)/C=C/[C@H](O)CCC[C@@H](C)C/C=C/[C@H]3[C@@H]1O,109
Cc1ccc(-c2nc(N(C)C3CCN(C)CC3)c3ccccc3n2)cc1,-93*
CN1CCN(c2ccc([N+](=O)[O-])c3no[n+]([O-])c23)CC1,98
Cc1nc2cc(-c3cccc(F)c3)nn2c(C)c1CCC(=O)N1CCC2(CC1)OCCO2,77
Nc1c(C(=O)NCc2ccco2)c2nc3ccccc3nc2n1CCN1CCCCC1,-103*
COc1ccc2nc(NC3=NCCN3)sc2c1,-209*
SMILES,aSyn 5UTR act
CCN1CCN(c2nc3ccccc3s2)CC1,-131*
CC(=O)O[C@@H]1/C=C/[C@](C)(O)C[C@@H](C)C/C=C/[C@H]2[C@H](O)C(C)=C(C)[C@H]3[C@H](Cc4ccccc4)NC(=O)[C@@]123,117
CCOc1ccc2nc(N3CCC(C(=O)N4CCC5(CC4)OCCO5)CC3)sc2c1,-82*
O=C(C1CCN(c2nc3ccc(Br)cc3s2)CC1)N1CCC2(CC1)OCCO2,-80*
C=C1C(=O)O[C@@H]2C[C@@H](C)[C@@H]3C4OC4C(=O)[C@@]3(C)[C@@H](O)[C@H]12 (stereo not given in full),-221*
CCCCCn1c(=O)c(C(=O)Nc2ccccc2C)c(O)c2ccccc21,-83*
CCCCCn1c(=O)c(C(=O)NCc2ccncc2)c(O)c2ccccc21,65
C[C@@H]1O[C@@H](O[C@H]2C[C@@H](O)[C@]3(CO)[C@H]4[C@H](O)C[C@]5(C)[C@@H](C6COC(=O)C6)CC[C@]5(O)[C@@H]4CC[C@]3(O)C2)[C@H](O)[C@H](O)[C@H]1O (stereo not given in full),115
CC1CC(OP(O)(=S)c2ccc(N(C)C)cc2NC(=O)c2cccs2)CC(C)(C)C1 (stereo not given),-113*
CC(C)(C)c1ccc(CSc2cnn(C(C)(C)C)c(=O)c2Cl)cc1,101
CCCC(=O)Nc1cc(C(=O)N2CCC3(CC2)OCCO3)ccc1S(=O)(=O)c1ccc(C)cc1,35
FC(F)(F)c1ccc(NC2=NCCCS2)cc1,-69*
N#Cc1cc2c(nc1SCC(=O)Nc1ccc(Cl)cc1)C1CCN2CC1,-159*
C[C@@H]1C[C@H]2OC(=O)C3(CO3)[C@H]2[C@H](O)[C@]2(C)C(=O)C3OC3[C@@H]12 (stereo not given in full),-63*
CC12CC[C@H]3[C@@H](CCC4(O)C[C@H](O)CCC34/C=N/NC(=O)c3ccccc3[N+](=O)[O-])C1(O)CCC2C1=CC(=O)OC1 (stereo not given in full),117
O=Cc1cn(Cc2cccc(F)c2)c2ccccc12,52
COC(=O)C1CN(C#N)N(c2ccc(Cl)cc2)C12c1ccccc1-c1ccccc12 (stereo not given),112
C=C1C(=O)O[C@@H]2C[C@@H](C)[C@@H]3C=CC(=O)[C@@]3(C)[C@@H](O)[C@H]12,119
CN(C)c1ccc(C(=O)c2ccc(N(C)C)cc2)cc1,-108*
NC(N)=N/N=C/c1ccc(N(c2ccccc2)c2ccccc2)cc1,138
COc1cc2c(c(OC)c1OC)-c1ccc(O)c(=O)cc1C(NC(C)=O)CC2 (stereo not given),90
Cc1ccc2nc(N3CCN(C)CC3)[nH]c2c1,-96*
CCc1ccc(-c2nn(Cc3ccccc3)cc2C=O)cc1,-140*
C[C@H]1CCC[C@@H](O)CCC/C=C/c2cc(O)cc(O)c2C(=O)O1,-170*
O=[N+]([O-])c1ccc(NC2CCCC2)c2ccncc12,58
SMILES,aSyn 5UTR act
NC(=S)c1cn(C2OC(CO)C(O)C2O)c2ncnc(N)c12 (stereo not given),105
CN1C(=O)/C(=C\c2ccc(N3CCCCC3)o2)C(=O)NC1=S,-162*
O=C(Nc1ccc(Cl)c(Cl)c1)c1ccco1,-170*
CCC(CC)NCc1c[nH]c2ccccc12,-62*
NC(=O)c1cn(C2OC(CO)C(O)C2O)c2ncnc(N)c12 (stereo not given),106
CC1Oc2cc3c(-c4c(O)cc(O)c5c(O)c6c(cc45)OC(C)C(C)C6=O)c(O)cc(O)c3c(O)c2C(=O)C1C (stereo not given),87
O=c1[nH]c(=S)[nH]c(O)c1N=Nc1ccc(SC(F)F)cc1,-72*
COc1ccccc1CN1CCCC(C(=O)c2ccccc2SC)C1 (stereo not given),52
COc1cccc(C2=NOC(C(=O)N3CCC4(CC3)OCCO4)C2)c1 (stereo not given),-105*
CCCCc1nc2ccccc2c(=O)n1-c1ccccc1[N+](=O)[O-],-73*
O=C(C1CC(c2ccc(Cl)c(Cl)c2)=NO1)N1CCC2(CC1)OCCO2 (stereo not given),-131*
Cc1ccc2cc3cc(C(=O)N4CCC5(CC4)OCCO5)oc3nc2c1,-69*
COc1ccc(P2(=O)Nc3ccccc3N2)cc1,-139*
Nc1c2c(nc3sc4c(c13)CCCC4)CCCC2,-118*
